G9a block = inhibitors of human histone lysine methyltransferase G9a; Q96KQ7; G9a H3K9 monomethylation, AlphaScreen, 2 h; Potency, µM (doses to about 102 µM), usual class: inhibitors; hit rate 8.8% among 350,000; AID 504332; also: nearly all actives have a fitted effect of over 75% in size
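Chemiluminescent proximity detection of H3K9 monomethylation, read after 10 min bead incubation in the dark. Reaction: 20 nM G9a, 500 nM biotin-H3K9 peptide, 20 uM SAM cofactor, 2 h, room temperature, following 15 min enzyme-compound preincubation.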
PLK1 PBD block = blocks phosphopeptide binding to human PLK1 polo-box domain | P53350 | Plk1 PBD binding of FITC phosphopeptide, fluorescence polarization | Potency, µM, usual class: inhibitors | hit rate 2.8% among 360,000 | AID 720504; also: series mostly up to about 57 µM; nearly all actives have a fitted effect of over 65% in size
HP1b binding inh = inhibitors of HP1-beta chromodomain binding to methylated histone tails; AlphaScreen HP1-beta / biotin-H3K9me3 peptide binding; P83916; Potency, µM (doses to about 114 µM), actives largely listed as inhibitors; hit rate 0.56% among 390,000; also: nearly all actives have a fitted effect of over 70% in size
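Compound inhibition of the preformed complex between 50 nM HP1-beta and 50 nM biotinylated H3K9me3 peptide was read by AlphaScreen. Buffer was PBS pH 7.4 with 0.01% Tween-20. Incubations ran 30 min at room temperature, with 10 ug/mL donor/acceptor beads.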
BAZ2B block = blocks human BAZ2B; Q9UIF8; AlphaScreen BAZ2B-H3K14Ac peptide displacement; Potency, µM (highest dose often 114 µM), most hits filed as inhibitors; hit rate 4.4% among 360,000; also: nearly all actives have a fitted effect of over 60% in size
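Compounds, titrated to a top concentration of 110 uM, were incubated 30 min at room temperature with preformed BAZ2B/acetyl-K14 H3 peptide complex (50 nM each). Proximity signal was measured by AlphaScreen after 20 min with beads.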
JMJD2A Tudor = inhibitors of human JMJD2A Tudor domain | Potency, µM (highest dose often 114 µM), usual class: inhibitors | hit rate 4.4% among 390,000 | AlphaScreen JMJD2A-Tudor / H3K4me3 peptide binding; also: nearly all actives have a fitted effect of over 50% in size
PI5P4Ka inh = PI5P4K alpha (human) kinase inhibition | PI5P4Kalpha enzyme, ADP-Glo luminescence, 60 min; hits give low values | max response, % | hit rate 1.2% among 330,000; active = max response of -50% or lower; inconclusive = between -30% and -50%; inactive = -30% or higher; also: value at the top dose of about 77 µM
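Quantitative HTS of the MLSMR library against PI5P4Kalpha with substrate. ATP added last at 5 microM final; room temperature, 60 minutes. Remaining ATP depleted, ADP converted and read as luminescence.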
Numbers stand for hits; 0 = inactive; ? = inconclusive; - = no result given; ! = a repeat was not active; [ ] = another dose, or the depositor's remark. This is a sample that favours compounds with a hit; in the whole collection about 12% have one here. Unless noted, calls follow the shape of the dose curve; as a rule, active = well fitted curve in the direction sought with a large enough effect; inconclusive = small, poorly fitted or top-dose-only effect, or another doubt; inactive = no such curve, though single readings can be large; an effect the other way counts as inactive or inconclusive.

SMILES | G9a block | PLK1 PBD block | HP1b binding inh | BAZ2B block | JMJD2A Tudor | PI5P4Ka inh
CCOC(=O)c1c(-c2ccc(C)cc2)csc1NC(=O)C1CC=CCC1C(=O)O (centres undefined) | ? | 27µM | 0 | 0 | 0 | 0
Oc1c(C(c2ccco2)N2CCN(C(c3ccccc3)c3ccccc3)CC2)sc2ncnn12 (centres undefined) | 17.8µM | 0 | 0 | ? | ? | ?
Cc1cc(O)c2c(c1)C(=O)c1cccc(O)c1C2=O | ? | - | - | 0 | - | -
CC(=O)Nc1ccccc1-c1nc2ccccc2n(C(C)C(=O)Nc2ccccc2C(F)(F)F)c1=O (centres undefined) | ? | - | 0 | 0 | 0 | -
COc1cc(C(=S)N2CCCC2)ccc1O | 14.1µM | 26.7µM | 0 | 0 | 0 | -
Clc1ccc(CNc2ccc(N3CCN(Cc4ccccc4)CC3)cc2)cc1 | 10µM | 0 | 18µM | 5.6µM | 11µM | 0
Cn1c(CNS(=O)(=O)c2ccc(Cl)cc2)n[nH]c1=S | ? | 0 | 0 | 0 | 6.3µM | 0
CCNc1nc(NCC)nc(OCCOC(=O)Nc2ccccc2)n1 | 0 | 0 | 0 | 0 | 0 | 0
CC(=O)NC(c1ccccc1)c1cc([N+](=O)[O-])c2cccnc2c1O (centres undefined) | 10µM | 0 | 0 | 3.55µM | 10µM | 0
CC(C)c1ccc(S(=O)(=O)N2CCN(Cc3cccc(F)c3)CC2)cc1 | ? | - | 0 | 0 | 0 | -
CN(C)c1ccc(/C=N/N2CCN(c3ccccn3)CC2)cc1 | 12.6µM | 0 | 0 | 0 | 0 | 0
COc1ccc(OC)c(CN2CCN(C(=O)c3ccco3)CC2)c1 | 17.8µM | 0 | ? | ? | 0.794µM | 0
O=C1[C@@H]2Cc3c([nH]c4ccccc34)C(c3cccc([N+](=O)[O-])c3)N2C(=O)CN1C1CCN(Cc2ccccc2)CC1 (some centres undefined) | 0[0.501 µM] | - | - | 25.1µM | - | -
Cc1ccc(-n2c(-c3ccccc3)nsc2=NC#N)cc1 | - | - | 0 | - | 0 | -
COCCOC(=O)C1=C(C)NC2=C(C(=O)CCC2)C1c1cc2c(cc1Br)OCO2 (centres undefined) | 0 | 0 | 0 | 0 | 0 | -
Cc1cc(C)c(C)c(OCCOCCN2CCN(C)CC2)c1 | ? | 0 | 0 | ? | 0 | 0
O=C1COc2ccc(C(=O)COC(=O)Cc3ccsc3)cc2N1 | 0 | 0 | 0 | 0 | 0 | 0
O=C(CSc1nnc(CNC(=O)c2c(F)cccc2F)o1)NCc1ccco1 | - | 0 | 0 | 71µM | 0 | ?
COC(=O)c1c(NC(=O)CCCOc2ccc(C)cc2)sc2c1C(C(=O)OC)CC2 (centres undefined) | 1.1µM | - | ? | ? | 0 | -
Cc1cc(NC(=O)CCC(=O)N(CC(=O)NCC2CCCO2)c2cccc(F)c2)no1 (centres undefined) | 0 | 0 | 0 | 0 | 0 | 0
COc1ccc(OCc2cc(C(=O)N(C)CC3CCCCO3)no2)c(Cl)c1 (centres undefined) | - | 0 | 0 | 0 | 0 | 0
O=C(Nc1ccc(F)cc1)c1nc[nH]c1C(=O)Nc1ccccc1[N+](=O)[O-] | 0 | 0 | 0 | 0 | 0 | 0
CCN(CC(=O)Nc1ccccc1C(F)(F)F)C(=O)c1ccc(-n2nc(C)c(CCC(=O)OC)c2C)cc1 | - | 0 | 0 | - | 0 | 0
Cc1ccc(-c2n[nH]c(=S)n2/N=C\c2ccco2)cc1 | 0.89µM | 0 | 0 | 0 | 25µM | 0
CCOc1ccc(-c2[nH]ncc2-c2ccccc2)c(O)c1 | - | 0 | 0 | ? | 0 | 0
SMILES | G9a block | PLK1 PBD block | HP1b binding inh | BAZ2B block | JMJD2A Tudor | PI5P4Ka inh
COCCN1C(=O)CN(S(C)(=O)=O)CC1(C)C(=O)Nc1ccc2c(c1)OCCO2 (centres undefined) | - | 0 | - | - | - | 0
COc1cccc(NC(=S)NNC(=O)Cn2nc(C(F)(F)F)cc2C)c1 | 11µM | 0 | 0 | 0 | 0 | 0
NC(=O)c1ccsc1NC(=O)CCS(=O)(=O)c1ccccc1 | 0[12.7 µM] | 0 | 0 | 0 | 0 | 0
CC(=O)c1ccc(NC(=O)c2ccc(-n3cnnn3)cc2)cc1 | ? | 0 | 0 | 0 | 0 | 0
COc1ccccc1NS(=O)(=O)c1cc(NC(=O)c2cccc(S(=O)(=O)N(C)C)c2)ccc1N1CCOCC1 | 18µM | 0 | 0 | 0 | 0 | 0
N#Cc1ccccc1OCC(=O)N1CCN(S(=O)(=O)c2ccc(Cl)cc2)CC1 | 0[2.33 µM] | 0 | 0 | 0 | 0 | 0
CCOc1cccc(/C=N/NS(=O)(=O)c2ccc(C)c([N+](=O)[O-])c2)c1O | ? | 30µM | 0 | - | 0 | 0
CCOC(=O)N/N=C/C=C/c1ccccc1[N+](=O)[O-] | 0 | 21µM | 0 | 0 | ? | 0
Cc1cc(-c2n[nH]c(=S)n2-c2ccc(F)cc2)nn1C | ? | 0 | 0 | 0 | 25µM | 0
Cc1ccc(C)c(OCCOCCN2CCOCC2)c1 | 0[12.7 µM] | 0 | 0 | 0 | 0 | -
CCOC(=O)c1c(N2C(=O)Nc3ccccc3N2O)n[nH]c1-c1cccc(Cl)c1 | 0 | 0 | 0 | 0 | 0 | -66
CCSc1ncc(Cl)c(C(=O)N(Cc2ccc(N(C)C)cc2)C2CCS(=O)(=O)C2)n1 (centres undefined) | ? | 0 | 0 | ? | ? | 0
COc1ccc(S(=O)(=O)NCCc2cn3nc(C)c(C)nc3n2)cc1F | 0 | 0 | 0 | 0 | 0 | 0
CC1=Nc2ccccc2/C1=C/c1sc(=S)n(-c2cccc(C(=O)O)c2)c1O | 25µM | 0 | ? | ? | ? | -55
CC(=O)c1ccc(Nc2nc3ccccc3nc2-n2nc(C)cc2C)cc1 | 0 | - | 0 | 0 | 0 | -
O=C(O)CCN1C(=O)C(=C2CCCCCC2)SC1=S | 45µM | ? | 0 | 0 | 0 | 0
O=C(CN1C(=O)C2(SCC(=O)N2c2ccc(Cl)cc2)c2ccccc21)NCCc1ccccc1 (centres undefined) | 0 | - | 0 | 0 | 0 | -
Cc1cc(=O)[nH]c(NN=C2CCC(C(C)(C)C)CC2)n1 (centres undefined) | 32µM | 0 | 0 | 0 | 0 | 0
CCN(CC(=O)Nc1ccccc1C(F)(F)F)C(=O)CSCc1ccc(C)cc1 | 0 | 0 | 0 | 0 | 0 | 0
CNC(=S)N1N=C(c2ccc(C)cc2)CC1c1ccc(OC)cc1 (centres undefined) | 0[0.501 µM] | 0 | 0 | 0 | 0 | 0
COC(=O)c1ccc2c(=O)n(CCN3CCOCC3)c(SCC(=O)Nc3ccc(OC)cc3OC)nc2c1 | 0 | 0 | ? | 0 | 45µM | 0
Cc1cc(/C=C2\SC(=O)NC2=O)c(C)n1-c1ccc(N(C)C)cc1 | 0 | 0 | 0 | 0 | 0 | 0
NC(=S)NNC(=O)[C@@H]1CCCC[C@@H]1C(=O)O | 45µM | 21µM | 0 | 0 | ? | 0
COc1ccc(CN(Cc2ccc(C(=O)O)cc2)C(=S)Nc2ccccc2Cl)cc1OC | 0 | 0 | 0 | 0 | 0 | 0
Cc1cccc(NC(=S)c2nc3ccccc3s2)c1 | - | 0 | 28µM | 8.9µM | 50µM | 0
O=C(O)c1cccc(S(=O)(=O)Nc2ccc3[nH]c(=O)[nH]c3c2)c1 | 0 | 0 | 0 | 0 | 0 | ?
CCOc1ccc(S(=O)(=O)Nc2nc3ccc(OC)cc3s2)cc1 | ? | 0 | 0 | 0 | 0 | 0
O=C(COc1ccccc1)Nc1nnc(-c2ccc3c(c2)CCCC3)o1 | 0 | 0 | 0 | 0 | 0 | 0
Cc1cccc(NC(=O)CN2CCN(CC(=O)Nc3cccc(C)c3)CC2)c1 | 50µM | 0 | 0 | 0 | 0 | -

Screening results as filed in PubChem.
